In the library only some 7.1% were active in any assay of this set; here they are far more common.
PINK1 expr mod = modulators of PINK1 expression; PINK1 immunofluorescence, high-content cytometry, 24 h; Potency, µM (highest dose often 76.6 µM), for the others: at the top dose activation (PINK1 increase), usual class: activators; 410,000 compounds, 0.2% hits; active = well fitted activation curve with a large enough effect; inconclusive = small, poorly fitted or top-dose-only effect; cell line not stated here; also: potency is read from the fitted curve at half-maximal effect; % of control where 0% means no effect; nearly all actives have a fitted effect of over 65% in size
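Readout is PINK1 immunofluorescence, quantified alongside mitochondrial, cell and nuclear markers by laser-scanning microplate cytometry. Cells from a stable line were exposed to compound titrations (5 concentrations) for 24 hours, with CCCP controls.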
S2 tox = reduces viability in counter-screen for ATXN expression inhibitors; AID 651635; Potency, µM (top dose mostly 56.7 µM), hits mostly cytotoxic; S2 cells (HEK-293 line with an ATXN2-luciferase reporter) viability, CellTiter-Fluor protease fluorescence, 24 h; 400,000 compounds, 0.49% hits; also: potency is read from the fitted curve at half-maximal effect; nearly all actives have a fitted effect of over 40% in size
SW480 rereplic = induces DNA re-replication in SW480 colon adenocarcinoma cells; SW480 DNA re-replication, Hoechst DNA content imaging, 48 h; Potency, µM (top dose mostly 46.1 µM), without a hit: top-dose re-replication activation, most hits filed as activators; 340,000 compounds, 1.8% hits; AID 624297; also: potency is read from the fitted curve at half-maximal effect; % of control where 0% means no effect; nearly all actives have a fitted effect of over 55% in size
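Treated cells incubate 48 hr (37 C, 5% CO2), are stained 40 min with Hoechst, and nuclear fluorescence is enumerated; a rise in nuclei with high DNA signal marks re-replication.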
ATXN2 expr inh = reduces ATXN2 reporter expression in HEK-293 cells; HEK-293 ATXN2-luciferase reporter, luminescence, 24 h; Potency, µM (doses to about 57 µM), for the others: at the highest dose activity change, negative = inhibition, hits mostly inhibitors; 360,000 compounds, 0.72% hits; AID 1745845; also: potency is read from the fitted curve at half-maximal effect; % is scaled to controls: 0 for no effect and ±100 for the full control effect; nearly all actives have a fitted effect of over 55% in size
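qHTS (up to 57 uM final) was run with 24 h compound exposure of reporter cells at 37 °C. Each well was multiplexed: SteadyGlo luminescence measured ATXN2-luciferase expression after a fluorogenic Gly-Phe-AFC viability readout (25 uM final).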
MCF10A rereplic = DNA re-replication induction in MCF 10a cells | MCF 10A DNA re-replication, Hoechst nuclear intensity, 48 h | Potency, µM (highest dose often 46.1 µM), inactives show top-dose activity, positive = re-replication, actives largely listed as activators | 350,000 compounds, 2.9% hits; also: potency is read from the fitted curve at half-maximal effect; % of control where 0% means no effect; nearly all actives have a fitted effect of over 50% in size
IL-1B inflam inh = inhibitors of inflammasome signaling (IL-1 beta secretion); THP-1 LPS/ATP IL-1B secretion, AlphaLISA, 16 h; active compounds read low; activity change, % at 57.5 µM; 360,000 compounds, 4.7% hits; in the data active = activity change below about -50%; inconclusive = mostly about -30% to -49%; also: % is scaled to controls: 0 for no effect and ±100 for the full control effect
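Secreted IL-1B measured by AlphaLISA bead assay after 16 h compound exposure of THP-1 cells; compounds (final up to 57.5 uM) added 1 h before LPS (250 ng/mL) and ATP (1.25 mM) stimulation; lower signal means less secretion.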
An asterisk follows results filed as active; i = inactive; ? = inconclusive; · = no result given; [ ] = remark or other dose. Unless noted, calls follow the shape of the dose curve; as a rule, active = well fitted curve in the direction sought with a large enough effect; inconclusive = small, poorly fitted or top-dose-only effect, or another doubt; inactive = no such curve, though single readings can be large; an effect the other way counts as inactive or inconclusive.

SMILES	PINK1 expr mod	S2 tox	SW480 rereplic	ATXN2 expr inh	MCF10A rereplic	IL-1B inflam inh
CN(C)CCCNc1nccc(N2CCN(C)CC2)n1	5%	·	·	·	·	·
O=C(Nc1nc2c(F)cccc2s1)c1ccc(S(=O)(=O)N2CCCc3ccccc32)cc1	12%	i	·	0%	·	·
COCCNc1nc(NCc2ccc(NC(C)=O)cc2)c2sc(-c3ccccc3)cc2n1	-1%	·	·	22µM*	·	0
CCCCn1c(Oc2ccc(C(=O)OC)cc2)nc2c1c(=O)n(C)c(=O)n2C	·	i	-7%	?	-36%	-73*
CCOC(=O)C1CCN(C(=O)c2ccc3c(=O)n4nc(Nc5cc(C)ccc5C)sc4nc3c2)CC1	0%	i	?	-30%	8%	33
O=c1[nH]c(=O)n([C@H]2C[C@@H](O)[C@@H](CO)O2)cc1C=CBr	·	·	·	7%	·	·
Cc1ccc2[nH]c3c(c2c1)CN(C(=O)CN1CCCc2ccccc21)CC3	3%	i	?	-8%	23µM*	-10
O=C(N/N=C/c1ccc(N2CCOCC2)cc1)c1ccccc1OCCOc1ccccc1	2%	·	?	?	?	-65*
Cc1ccc(-n2c(=O)c3c4c(sc3n(CC(=O)c3ccc(Cl)cc3)c2=O)CCC4)cc1C	-1%	i	·	7%	·	·
CC1CCN(C2=C(NS(=O)(=O)c3ccc(Cl)cc3)C(=O)c3ccccc3C2=O)CC1	-2%	i	-1%	0%	4%	-3
COc1cc(OC)cc(-c2cc3nc(C)c(CCC(=O)NCc4ccc(Cl)cc4)c(C)n3n2)c1	8%	?	·	?	·	·
O=C(Nc1ccc(Oc2ccc(NC(=O)Nc3ccc([N+](=O)[O-])cc3)cc2)cc1)Nc1ccc([N+](=O)[O-])cc1	28µM*	i	8%	?	-1%	-88*
O=C(Nc1cccc(C(=O)N2CCN(c3ccc(Cl)cc3)CC2)c1)c1nsc2ccccc12	-1%	?	·	0%	·	·
COc1ccc(Oc2nc(-c3ccccn3)nc3ccccc23)cc1	-1%	?	?	-35%	2%	-93*
c1ccc(CN2CCN(c3nc(-c4ccccc4)nc(-n4ccnc4)n3)CC2)cc1	-14%[38.3 µM]	?	21µM*	-18%	?	?
CCOC(=O)c1c(C)oc2c(F)c(F)c(F)c(F)c2c1=O	-3%	?	?	32µM*	6.5µM*	-121*
CC(C)C[C@@H](CN1CCC[C@@H]1CN1C(=S)NC[C@@H]1Cc1ccc(O)cc1)N1C[C@H](Cc2ccc(O)cc2)N(CC2CCCCC2)C1=S	0%	25µM*	·	?	·	-80*
CCN1CCCC1CNC(=O)c1cnn(-c2nccc(-c3cc4ccccc4o3)n2)c1C (configuration not stated)	-1%	?	·	·	·	·
CCN(C(=O)CN(C)S(=O)(=O)c1ccc2c(c1)c(=O)n(C)c(=O)n2C)c1ccc(OC)cc1	0%	i	·	12%	·	·
COc1cccc2c1OCC([C@@H]1C[C@H]3CN(Cc4cccc(Cl)c4)C(=O)[C@]34CCCN14)=C2	0%	?	-1%	-22%	9%	-61*
Cc1ccc2c(CC(=O)N(Cc3ccc(Cl)cc3)Cc3ccco3)coc2c1	3%	·	·	·	·	·
OC(c1ccc(F)cc1)c1ncc(-c2ccc(Oc3ccccc3)cc2)[nH]1 (configuration not stated)	?	?	·	-15%	·	-4
Cn1c(-c2ccccc2)cc2c3no[n+]([O-])c3ccc21	0%	?	3.7µM*	?	?	67
Cc1ccc(NC(=O)c2c(C)oc3ccc(O)c(CN4CCN(Cc5ccccc5)CC4)c23)cc1	4%	?	·	-17%	·	·
CCOC(=O)c1c(S(=O)(=O)N2CCCC(C(=O)NCc3ccccc3OC)C2)c(C)n(C)c1C (configuration not stated)	3%	i	·	-11%	·	·
SMILES	PINK1 expr mod	S2 tox	SW480 rereplic	ATXN2 expr inh	MCF10A rereplic	IL-1B inflam inh
COc1ccc2oc(=O)cc(CN3CCN(c4ccccc4OC)CC3)c2c1	0%	·	·	·	·	·
O=C(CN1C(=O)CCSc2ccccc21)Nc1ccc(C(F)(F)F)cc1	2%	i	·	-28%	·	·
COc1cc(Cl)cc(/C=C/c2ccc3ccccc3n2)c1OC(C)=O	3%	i	?	75%	?	-102*
Cn1c(SCc2ccc(C(C)(C)C)cc2)nnc1C1COc2ccccc2O1 (configuration not stated)	8%	i	?	?	21µM*	-16
C#CCOc1ccc(C2C3=C(CC(C)(C)CC3=O)N(CC(=O)O)C3=C2C(=O)CC(C)(C)C3)cc1OC	1%	?	-5%	·	-1%	9
CCCCc1ccc(NC(=O)CSc2nc(=O)n(CCCN3CCOCC3)c3c2CCC3)cc1	0%	i	13%	2%	24%	-83*
O=C(N/N=C/c1c(O)n(-c2ccccc2Cl)c(=O)c2ccccc12)c1cccnc1	4%	·	16µM*	2%[11.3 µM]	?	14
CC1CCN(S(=O)(=O)c2ccc(NC(=O)CNC3CCCCC3)cc2)CC1	3%	i	?	-12%	26%	-87*
CCN(CC)c1ccc(/C=C/c2cc(Cl)nc3ccccc23)cc1	0%	·	·	·	·	·
Cn1ncc2c(Nc3cccc(Cl)c3)nc(Nc3cccc(Cl)c3)nc21	-1%	i	?	?	18µM*	-81*
CC(C)COc1ccc(/C(=N/O)c2ccccc2)cc1	18%[38.3 µM]	i	0%	38%	-1%	-79*
N#Cc1cccnc1N1CCN(C(=O)c2cccc3c2C(=O)c2ccc(Cl)cc2S3(=O)=O)CC1	2%	20µM*	4%	?	0%	-99*
CCCS(=O)(=O)c1c(S(=O)(=O)CCC)c2cc(-c3ccncc3)ccn2c1C(=O)OC	5%	·	18µM*	53%	23µM*	-69*
CCN(Cc1nc(-c2ccc(OC)c(OC)c2)no1)S(=O)(=O)c1ccc(OC)cc1	1%	i	·	7%	·	·
O=C(O)c1ccc(Nc2nc(-c3ccccc3)nc3ccccc23)cc1	3%	?	-1%	·	9%	10
CC[C@]12c3[nH]c4ccc(OC)cc4c3CCN1C(=O)C(CC(=O)NC/C=C(\C)CCC=C(C)C)C[C@@H]2C(=O)N1CCN(C(=O)c2ccco2)CC1 (some centres not stated)	0%	?	?	?	?	-53*

Screening results: PubChem, National Center for Advancing Translational Sciences (NCATS)
